The values below come from PubChem BioAssay.

The source made the active and inactive calls.

Assay [1] in a line: binders of probe aFSTL3 on microarray, primary screen, stem cell growth factor project, biochemical, small-molecule microarray, fluorescence 635/667 (AID 1064).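 Further: measures binding of the biotinylated anti-FSTL3 antibody to printed compounds.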 To be noted: higher = more signal.
A short description of assay [2]: binders from COS7 lysate, DM2A8 probe, primary screen, torsin A project, cell lysate, small-molecule microarray, fluorescence 635/667 (AID 1065). The note with it: higher = more signal, COS7 lysate expressing mutant human TOR1A.
A short description of assay [3]: binders of probe aFGF2 on microarray, primary screen, stem cell growth factor project, biochemical, small-molecule microarray, fluorescence 635/667 (AID 1067).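 Further: measures binding of biotinylated aFGF2 protein to printed compounds on slides; z-score merges feature fluorescence and signal-to-noise across triplicate slides.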 To be noted: higher = more signal.
Assay [4] in a line: binders of probe aFGF10 on microarray, primary screen, stem cell growth factor project, biochemical, small-molecule microarray, fluorescence 635/667 (AID 1071).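 Further: score merges 667 nm spot intensity and signal to noise from triplicate slides.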 To be noted: higher = more signal.
For assay [5], the target named is Neurogenic locus notch homolog protein 2 (Homo sapiens) (UniProt Q04721). Briefly: Notch2 binders on small-molecule microarrays, primary screen, biochemical, small-molecule microarray, 635 nm fluorescence, stem cell growth factors (AID 1073). The note with it: Notch2 binding, higher = more signal.
The target in assay [6] is Pro-neuregulin-1, membrane-bound isoform (Homo sapiens) (UniProt Q02297). Briefly: NRG1 binders on small-molecule microarrays, primary screen, psychiatric disease protein project, biochemical, small-molecule microarray, fluorescence 635/667 (AID 1075).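 Further: score combines 667 nm spot fluorescence with signal to noise.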 The note with it: NRG1 binding, 635 nm fluorescence, higher = more signal.
Assay [7] relates to Neuregulin-1 EGF-like domain. Briefly: binders of neuregulin-1 EGF-like domain, primary screen, biochemical, small-molecule microarray, 635 nm fluorescence (AID 1081).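 Further: binding of the protein to compounds printed on small-molecule microarray slides.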 The note with it: small-molecule microarray binding, higher = more signal.
A short description of assay [8]: FRG1 promoter luciferase signal modulators, primary screen, FRG1 inhibition for FSHD, cell-based, C2C12 myotubes, firefly/Renilla luciferase, luminescence (AID 1084). The note with it: higher = more signal, called active from +8 up or from −8 down.
A short description of assay [9]: binders of probe aFST on microarray, primary screen, stem cell growth factor project, biochemical, small-molecule microarray, fluorescence 635/667 (AID 1086).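 Further: score merges 667 nm fluorescence with signal-to-noise of each printed compound spot.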 The note with it: higher = more signal.
Assay [10] is described as follows: binders of probe aHhip on microarray, primary screen, stem cell growth factor project, biochemical, small-molecule microarray, fluorescence 635/667 (AID 1087).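 Further: score merges spot fluorescence at 667nm with spot signal to noise ratio.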 To be noted: higher = more signal.

Pro-neuregulin-1, membrane-bound isoform (Homo sapiens), sequence (Q02297 whole entry, looked up, the tested form may be a part, canonical isoform): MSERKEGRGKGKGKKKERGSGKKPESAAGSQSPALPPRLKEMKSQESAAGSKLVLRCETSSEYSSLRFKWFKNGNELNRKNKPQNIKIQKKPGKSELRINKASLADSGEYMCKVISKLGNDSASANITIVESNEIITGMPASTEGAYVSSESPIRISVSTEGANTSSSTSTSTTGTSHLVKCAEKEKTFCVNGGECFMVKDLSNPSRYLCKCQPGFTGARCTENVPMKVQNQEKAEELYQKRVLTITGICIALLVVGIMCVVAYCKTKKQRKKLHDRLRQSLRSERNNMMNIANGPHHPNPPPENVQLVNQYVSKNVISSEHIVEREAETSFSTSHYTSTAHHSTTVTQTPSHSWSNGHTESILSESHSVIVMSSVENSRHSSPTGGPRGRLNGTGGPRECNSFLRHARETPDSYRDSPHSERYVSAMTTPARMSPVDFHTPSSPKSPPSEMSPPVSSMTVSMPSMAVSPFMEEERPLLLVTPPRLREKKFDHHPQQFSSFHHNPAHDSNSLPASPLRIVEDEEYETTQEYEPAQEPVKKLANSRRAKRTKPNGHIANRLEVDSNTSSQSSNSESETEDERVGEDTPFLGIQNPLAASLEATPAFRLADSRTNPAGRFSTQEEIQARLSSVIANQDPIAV
Neurogenic locus notch homolog protein 2 (Homo sapiens), sequence (Q04721 whole entry, looked up, canonical isoform): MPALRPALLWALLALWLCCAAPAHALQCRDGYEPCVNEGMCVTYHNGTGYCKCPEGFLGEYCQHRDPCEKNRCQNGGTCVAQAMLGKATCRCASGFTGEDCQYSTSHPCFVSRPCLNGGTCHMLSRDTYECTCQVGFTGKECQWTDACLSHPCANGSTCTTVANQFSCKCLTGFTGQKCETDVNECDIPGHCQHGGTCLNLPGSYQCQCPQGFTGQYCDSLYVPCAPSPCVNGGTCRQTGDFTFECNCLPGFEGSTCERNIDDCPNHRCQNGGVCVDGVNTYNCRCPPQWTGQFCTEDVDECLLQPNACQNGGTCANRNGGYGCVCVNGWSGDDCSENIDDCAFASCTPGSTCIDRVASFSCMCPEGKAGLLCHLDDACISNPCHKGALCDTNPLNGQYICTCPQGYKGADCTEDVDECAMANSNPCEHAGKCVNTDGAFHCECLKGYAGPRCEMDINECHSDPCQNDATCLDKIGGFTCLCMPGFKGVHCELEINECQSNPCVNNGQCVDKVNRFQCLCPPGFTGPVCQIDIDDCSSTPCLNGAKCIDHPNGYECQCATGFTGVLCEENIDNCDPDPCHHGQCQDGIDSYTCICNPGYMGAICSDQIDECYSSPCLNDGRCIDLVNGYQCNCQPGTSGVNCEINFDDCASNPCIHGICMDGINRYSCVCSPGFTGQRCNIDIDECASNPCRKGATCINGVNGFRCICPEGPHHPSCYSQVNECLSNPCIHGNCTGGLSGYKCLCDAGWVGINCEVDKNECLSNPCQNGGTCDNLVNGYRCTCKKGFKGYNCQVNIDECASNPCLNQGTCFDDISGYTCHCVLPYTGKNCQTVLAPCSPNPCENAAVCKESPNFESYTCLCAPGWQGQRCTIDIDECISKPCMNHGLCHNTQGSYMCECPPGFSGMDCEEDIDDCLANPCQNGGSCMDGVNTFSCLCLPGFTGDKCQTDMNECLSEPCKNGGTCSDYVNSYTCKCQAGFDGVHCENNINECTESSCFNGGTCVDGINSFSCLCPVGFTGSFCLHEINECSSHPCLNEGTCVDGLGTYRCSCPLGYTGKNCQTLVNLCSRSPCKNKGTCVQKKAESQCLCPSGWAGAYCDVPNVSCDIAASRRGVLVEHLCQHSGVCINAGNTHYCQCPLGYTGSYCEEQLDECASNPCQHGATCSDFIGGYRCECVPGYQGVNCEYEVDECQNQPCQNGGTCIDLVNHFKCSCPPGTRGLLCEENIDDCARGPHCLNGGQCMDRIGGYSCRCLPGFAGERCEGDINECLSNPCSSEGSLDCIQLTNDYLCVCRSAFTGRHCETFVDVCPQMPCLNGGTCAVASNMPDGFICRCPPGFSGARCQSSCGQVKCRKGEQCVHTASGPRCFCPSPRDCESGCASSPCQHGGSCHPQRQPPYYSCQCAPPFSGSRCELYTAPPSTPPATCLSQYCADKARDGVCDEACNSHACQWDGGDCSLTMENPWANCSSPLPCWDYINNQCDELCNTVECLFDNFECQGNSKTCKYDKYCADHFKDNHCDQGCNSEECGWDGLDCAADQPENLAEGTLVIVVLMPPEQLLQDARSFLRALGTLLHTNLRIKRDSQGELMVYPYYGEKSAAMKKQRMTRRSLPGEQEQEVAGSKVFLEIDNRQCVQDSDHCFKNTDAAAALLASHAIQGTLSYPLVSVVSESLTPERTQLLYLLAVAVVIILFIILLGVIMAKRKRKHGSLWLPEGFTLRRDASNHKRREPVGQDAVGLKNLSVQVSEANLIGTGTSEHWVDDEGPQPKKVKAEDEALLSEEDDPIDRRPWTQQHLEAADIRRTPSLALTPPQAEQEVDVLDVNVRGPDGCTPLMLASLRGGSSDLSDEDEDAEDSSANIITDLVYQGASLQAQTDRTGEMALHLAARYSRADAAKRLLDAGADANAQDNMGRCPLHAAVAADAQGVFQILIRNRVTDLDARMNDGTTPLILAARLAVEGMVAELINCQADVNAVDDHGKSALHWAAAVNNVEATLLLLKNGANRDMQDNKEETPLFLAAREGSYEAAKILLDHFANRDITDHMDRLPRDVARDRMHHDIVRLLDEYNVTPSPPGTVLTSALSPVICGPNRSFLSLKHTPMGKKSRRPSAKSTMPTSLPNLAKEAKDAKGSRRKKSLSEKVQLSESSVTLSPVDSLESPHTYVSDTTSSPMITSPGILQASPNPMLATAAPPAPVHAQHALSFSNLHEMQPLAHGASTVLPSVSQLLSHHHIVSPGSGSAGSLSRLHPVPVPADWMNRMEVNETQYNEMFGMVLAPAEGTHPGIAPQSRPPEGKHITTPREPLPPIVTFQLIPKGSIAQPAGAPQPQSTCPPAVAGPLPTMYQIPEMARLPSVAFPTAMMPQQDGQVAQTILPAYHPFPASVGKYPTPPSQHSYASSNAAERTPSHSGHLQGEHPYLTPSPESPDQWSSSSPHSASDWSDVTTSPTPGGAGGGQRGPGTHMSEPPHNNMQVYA

With `O=C(NC1CC1)[C@@H]1c2ccccc2C(=O)N(Cc2ccccc2)[C@H]1c1ccc(CO)cc1`, the composite z-score in [1] is 0.176; in assay [2] it was -0.301; in assay [3] it was -0.0606; in [4] it was 0.207; in [5], -0.454; in assay [6], 1.4. Moreover, the composite z-score was 1.4 in assay [7], 0.646 in assay [9] and -0.493 in [10]. Besides, in assay [8], the z-score is -2.71 (inactive).
On to `COCC(=C=CC[C@H](O)c1cccc(OCCO)c1)C[C@H](O)c1ccccn1`, for which the composite z-score in assay [1] is -0.203; in assay [2], -0.3; in assay [3], -0.135; in assay [4], 0.18; in [5], -0.542; in assay [6], 1.24. In addition, the composite z-score in assay [7] is 1.44; in assay [9] it was 0.395; in assay [10], -0.0618. Further, in [8], the z-score is 0.0158 (inactive).
On to `CCOC(=O)[C@@H]1[C@@H]2C(=O)N(CC)C(=O)[C@@H]2C[C@@H]1Sc1ccccc1`, for which the composite z-score was -0.528 in assay [1]; 1.04 in assay [2]; 0.0308 in assay [3]; 0.712 in [4]; 1.39 in [5]; 0.354 in [6]. Moreover, the composite z-score in assay [7] was 1.33; in assay [9], 0.731; in [10], -0.226. In assay [8], the z-score is -1.02 (inactive).
In the case of `CC=CC(O)C1C=CC2C(=O)N(C)C(=O)C2N1Nc1ccc([N+](=O)[O-])cc1[N+](=O)[O-]` (stereo not given), the composite z-score was 0.028 in [1]; -0.183 in assay [2]; -0.185 in assay [3]; -0.0156 in assay [4]; -0.346 in assay [5]; 1.2 in assay [6]. Moreover, the composite z-score was 1.29 in assay [7], -0.441 in assay [9] and 0.312 in [10]. Also, the z-score in [8] was 0.639 (inactive).
For `C=CCN1C(=O)[C@@]2(O[C@@H](CCn3cc([C@H](O)c4ccccc4)nn3)[C@H]([Si](C)(C)c3ccc(OC)cc3)[C@H]2C)c2ccccc21`, the composite z-score in assay [1] is -0.0119; in [2], 0.395; in assay [3] it was -0.036; in assay [4] it was 0.386; in assay [5], 0.501; in [6] it was 1.31. Further, the values for the composite z-score in assay [7], in [9] and in assay [10] were 1.01, 0.728 and -0.289, respectively. Also, the z-score in [8] is -1.45 (inactive).
In the case of `O=C1O[C@@H](c2ccccc2)[C@@H](c2ccccc2)N2[C@@H](c3ccccc3OCCO)[C@]3(C(=O)Nc4ccccc43)[C@@H](C(=O)NC[C@H](O)c3ccccc3)[C@H]12`, the composite z-score is 0.421 in assay [1]; 0.98 in [2]; -0.0937 in assay [3]; 0.0718 in assay [4]; -0.843 in assay [5]; 0.551 in [6]. In addition, the figures for the composite z-score in [7], in [9] and in [10] were 1.2, -0.127 and -0.226, respectively. Also, the z-score in assay [8] is -2.8 (inactive).
`CCCCC(CC)C(O)C1C=CC2C(=O)N(c3ccccc3)C(=O)C2N1Nc1ccc([N+](=O)[O-])cc1` (stereo not given): the composite z-score in assay [1] is -0.294; in assay [2], 0.153; in assay [3] it was 0.141; in assay [4] it was 0.848; in assay [5] it was 1.73; in [6], 1.88. The results for the composite z-score in [7], in assay [9] and in [10] were 1.26, 1.1 and -0.234, respectively. For the same compound, the z-score in [8] is -1.62 (inactive).
Regarding `CC(C)(C)OC(=O)CC[C@]1(C(=O)NCCN2CCOCC2)N=C(c2ccc(OCCCO)cc2)O[C@H]1c1ccccc1`, the composite z-score is 0.445 in [1]; -1.1 in assay [2]; -0.0939 in [3]; -0.109 in assay [4]; -0.313 in [5]; 1.66 in assay [6]. The values for the composite z-score in [7], in assay [9] and in assay [10] were 1.09, 0.285 and -0.0618, respectively. Further, the z-score in [8] is 0.273 (inactive).
For `C=CC[C@]12N=C(c3ccc(OCCCO)cc3)O[C@H]1c1ccccc1N(C)C2=O`, the composite z-score is 1.21 in assay [1]; 0.541 in [2]; 0.0563 in assay [3]; 0.21 in assay [4]; 0.0523 in assay [5]; 1.3 in assay [6]. Also, the composite z-score is 1.22 in [7], 0.896 in [9] and 0.214 in assay [10]. Also, the z-score in assay [8] is -1.14 (inactive).
Regarding `CC(CO)N1C(=O)[C@@H]2C3C(=O)OCCC/C=C\[C@H]3OC23C=CCN(Cn2nnc4ccccc42)C(=O)[C@@H]13` (stereo not given in full), the composite z-score in [1] was -0.185; in assay [2], -0.469; in [3], -0.107; in [4] it was 0.285; in assay [5] it was -0.722; in assay [6] it was 1.7. In addition, the composite z-score in assay [7] is 1.34; in assay [9] it was -0.161; in assay [10], 0.21. Also, the z-score in assay [8] was -1.11 (inactive).
Take `CC(C)C[C@@H]1NC(=O)[C@H]2C[C@@H](C(=O)NCCCCCC[N+](C)(C)C)[C@@H](c3cccc(OCCO)c3)N2C1=O`: the composite z-score in assay [1] is -0.183; in assay [2], 0.121; in [3] it was -0.152; in assay [4], -0.214; in assay [5] it was -0.356; in [6], -0.0252. Besides, the composite z-score is 1.34 in [7], -0.601 in assay [9] and -0.134 in assay [10]. Further, the z-score in [8] was 4.18 (inactive).
For the compound `COc1ccc(NN2C(C(O)c3ccccn3)C=CC3C(=O)N(C4CCCCC4)C(=O)C32)cc1` (stereo not given), the composite z-score was -0.218 in assay [1]; -0.287 in assay [2]; 0.0944 in [3]; 0.467 in assay [4]; 1.59 in assay [5]; 1.36 in assay [6]. Moreover, the composite z-score in assay [7] is 1.17; in [9] it was 1.29; in assay [10], -0.152. For the same compound, the z-score in [8] is 3.21 (inactive).
As to `COC(=O)C1(Cc2ccccc2)C=C2C(=C(C(C)C)C(=O)C2C)CN1` (stereo not given), the composite z-score in [1] is 1.63; in assay [2], 1.26; in assay [3] it was 0.0992; in assay [4], -0.66; in assay [5], -0.0793; in assay [6], 1.25. Moreover, the composite z-score in [7] worked out at 0.853; in [9], 1.24; in [10], 0.773. Also, the z-score in assay [8] is 3.19 (inactive).
`COC(=O)[C@@]1(Cc2ccc(F)cc2)[C@H]2c3cc(C(=O)N4CCCC4)n(CCc4c[nH]c5ccc(OC)cc45)c3C[C@H]2CN1C(=O)c1ccccc1`: the composite z-score in assay [1] is 1.66; in assay [2], -0.619; in [3] it was 0.803; in assay [4], 1.3; in assay [5] it was 1.58; in [6], 1.46. Also, the composite z-score stood at 1.19 in [7], 2.02 in assay [9] and 0.413 in [10]. In assay [8], the z-score was 1.61 (inactive).
As for `CC(C)c1ccc(NN2C(C(O)c3ccco3)C=CC3C(=O)N(c4ccccc4)C(=O)C32)cc1` (stereo not given), the composite z-score in assay [1] came to 0.447; in assay [2] it was 0.334; in assay [3], 0.106; in [4], 0.677; in [5], 1.71; in [6], 1.46. For the same compound, the values for the composite z-score in assay [7], in assay [9] and in assay [10] were 1.2, 1.34 and -0.0606, respectively. The z-score in assay [8] was -1.22 (inactive).
`C=CCNC(=O)[C@@H]1[C@H]2C(=O)O[C@H](c3ccccc3)[C@H](c3ccccc3)N2[C@H](c2ccc(OCCO)cc2)[C@@]12C(=O)N(C(=O)OCCOC)c1ccc(C#CC3=CCCCC3)cc12`: the composite z-score in assay [1] was determined as 0.0698; in assay [2], 0.937; in assay [3] it was 0.0524; in [4], 0.59; in assay [5], 1.35; in assay [6] it was 1.33. Further, the figures for the composite z-score in [7], in assay [9] and in assay [10] were 1.17, 0.622 and 0.21, respectively. Besides, the z-score in [8] was 0.223 (inactive).
